Data on 13 molecules can be found in PubChem BioAssay (NCATS).

The nature of test [1]: Quantitative High-Throughput drug screen in 47 multiple myeloma cell lines against the NCATS MIPE library collection: MOLP8_DSMZ cell viability assay (AID 1918977).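 Also: 100% = DMSO-only wells and 0% = media-only wells without cells; nearly all actives have a fitted effect of over 45% in size.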 In a few lines: (§1)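 MIPE 4.0 approved/investigational drugs; 500 cells/well; 48 h 37 °C humidified 5% CO2; CTG luminescence readout; DMSO = 100%, media = 0% viability.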
Test [2] in a line: Quantitative High-Throughput drug screen in 47 multiple myeloma cell lines against the NCATS MIPE library collection: MM1S_ATCC cell viability assay (AID 1918980). Also: potency is read from the fitted curve at half-maximal effect; nearly all actives have a fitted effect of over 45% in size. The essentials:
as §1

The nature of test [3]: Quantitative High-Throughput drug screen in 47 multiple myeloma cell lines against the NCATS MIPE library collection: MM1R_ATCC cell viability assay (AID 1918981). Also: nearly all actives have a fitted effect of over 35% in size. Also: potency is read from the fitted curve at half-maximal effect. In a few lines:
as §1

Test [4] can be described thus: Quantitative High-Throughput drug screen in 47 multiple myeloma cell lines against the NCATS MIPE library collection: LP1_DSMZ cell viability assay (AID 1918982). Also: nearly all actives have a fitted effect of over 35% in size. Also: potency is read from the fitted curve at half-maximal effect. The essentials:
as §1

Test [5] in a line: Quantitative High-Throughput drug screen in 47 multiple myeloma cell lines against the NCATS MIPE library collection: KMS28PE_JCRB cell viability assay (AID 1918983). Also: nearly all actives have a fitted effect of over 35% in size. Also: potency is read from the fitted curve at half-maximal effect. The essentials: as §1
Test [6] is described as follows: Quantitative High-Throughput drug screen in 47 multiple myeloma cell lines against the NCATS MIPE library collection: L363_DSMZ cell viability assay (AID 1918984). Also: nearly all actives have a fitted effect of over 40% in size. Also: potency is read from the fitted curve at half-maximal effect. The following applies: L363 myeloma viability, CellTiter-Glo ATP luminescence, 48 h; viability (% of control): at 45.8 µM. The essentials:
as §1
(In general: In ATP-based viability assays light output follows the ATP content of the culture.)

Test [7] can be described thus: Quantitative High-Throughput drug screen in 47 multiple myeloma cell lines against the NCATS MIPE library collection: KMS34_JCRB cell viability assay (AID 1918985). Also: nearly all actives have a fitted effect of over 40% in size. Also: potency is read from the fitted curve at half-maximal effect. The essentials: as §1
A short description of test [8]: Quantitative High-Throughput drug screen in 47 multiple myeloma cell lines against the NCATS MIPE library collection: OCIMY5_PLB cell viability assay (AID 1918988). Also: potency is read from the fitted curve at half-maximal effect; nearly all actives have a fitted effect of over 65% in size. In a few lines:
as §1

A short description of test [9]: Quantitative High-Throughput drug screen in 47 multiple myeloma cell lines against the NCATS MIPE library collection: OPM1_PLB cell viability assay (AID 1918989). Also: nearly all actives have a fitted effect of over 40% in size. Also: potency is read from the fitted curve at half-maximal effect. As to viability (% of control): series mostly up to about 46 µM. In a few lines:
as §1

Test [10] can be described thus: Quantitative High-Throughput drug screen in 47 multiple myeloma cell lines against the NCATS MIPE library collection: U266_ATCC cell viability assay (AID 1919864). Also: nearly all actives have a fitted effect of over 35% in size. Also: potency is read from the fitted curve at half-maximal effect. The essentials: as §1
Test [11] in a line: Quantitative High-Throughput drug screen in 47 multiple myeloma cell lines against the NCATS MIPE library collection: XG6_PLB cell viability assay (AID 1919865). Also: nearly all actives have a fitted effect of over 40% in size. Also: potency is read from the fitted curve at half-maximal effect. The essentials: as §1
Test [12] is described as follows: Quantitative High-Throughput drug screen in 47 multiple myeloma cell lines against the NCATS MIPE library collection: OCIMY1_PLB cell viability assay (AID 1918979). Also: nearly all actives have a fitted effect of over 35% in size. Also: potency is read from the fitted curve at half-maximal effect.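 As to viability: series mostly up to about 46 µM; 100% = DMSO-only wells and 0% = cell-free media-only wells.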 The essentials: as §1
The nature of test [13]: Quantitative High-Throughput drug screen in 47 multiple myeloma cell lines against the NCATS MIPE library collection: XG1_PLB cell viability assay (AID 1919866). Also: nearly all actives have a fitted effect of over 35% in size. Also: potency is read from the fitted curve at half-maximal effect. The essentials: as §1
Test [14] is described as follows: Quantitative High-Throughput drug screen in 47 multiple myeloma cell lines against the NCATS MIPE library collection: NCIH929_DSMZ cell viability assay (AID 1918978). Also: nearly all actives have a fitted effect of over 35% in size. Also: potency is read from the fitted curve at half-maximal effect. The essentials:
as §1

Test [15] can be described thus: Quantitative High-Throughput drug screen in 47 multiple myeloma cell lines against the NCATS MIPE library collection: OCIMY7_PLB cell viability assay (AID 1918987). Also: potency is read from the fitted curve at half-maximal effect; nearly all actives have a fitted effect of over 65% in size. The following applies: OCI-MY7 myeloma viability, CellTiter-Glo ATP, 48 h; viability (% of DMSO): at 45.8 µM. In a few lines: as §1
A short description of test [16]: Quantitative High-Throughput drug screen in 47 multiple myeloma cell lines against the NCATS MIPE library collection: SKMM1_PLB cell viability assay (AID 1919863). Also: nearly all actives have a fitted effect of over 35% in size. Also: potency is read from the fitted curve at half-maximal effect. As to viability: series mostly up to about 46 µM. The conditions noted are these: SKMM1 myeloma viability, CellTiter-Glo ATP, 48 h; viability: stronger effect = lower value. The essentials:
as §1

Results filed as inconclusive are left out. Values without a mark were called inactive. The source made the active and inactive calls. Calls follow the shape of the dose curve; as a rule, active = well fitted curve in the direction sought with a large enough effect; inconclusive = small, poorly fitted or top-dose-only effect, or another doubt; inactive = no such curve, though single readings can be large; an effect the other way counts as inactive or inconclusive.

On to `CCCCn1c(=O)n(Cc2ccccc2F)c(=O)c2[nH]c(Cc3ccc(NC(C)=O)cc3)nc21`, for which the Potency entry in [1], in [3], in test [4], in test [6], in [9] and in [11] was “inactive” each time. The Potency in test [2] is 20.9 µM (active); in test [5], 18.7 µM (active); in test [7] it was 5.9 µM (active); in test [8], 11.8 µM (active); in test [10], 18.7 µM (active).
On to `CNC(=O)c1c(-c2ccc(F)cc2)oc2cc(N(CCO)S(C)(=O)=O)c(C3CC3)cc12`, for which the Potency was 18.7 µM (active) in test [12], 18.7 µM (active) in [11] and 20.9 µM (active) in test [13].
Regarding `CCNC(=O)CCCC=CC[C@@H]1[C@H](C=CC(O)CCc2ccccc2)[C@@H](O)C[C@@H]1O` (some centres not stated), the Potency result in [14], in test [12], in [4], in test [5], in [6] and in test [11] was “inactive” throughout. The Potency entry in [13] was “inactive”. The Potency is 5.9 µM (active) in test [2], 26.4 µM (active) in [3] and 26.4 µM (active) in [8].
Consider `C[C@@H](NC(=O)c1ncnc(N)c1Cl)c1ncc(C(=O)Nc2cc(C(F)(F)F)c(Cl)cn2)s1`, for which the Potency in test [12] is 2.96 µM (active); in test [2], 16.6 µM (active); in test [3], 18.7 µM (active); in test [4], 4.69 µM (active); in [5] it was 16.6 µM (active); in [7], 4.18 µM (active). The Potency in test [15] was 7.43 µM (active); in test [8] it was 9.35 µM (active); in test [16], 16.6 µM (active); in test [10], 26.4 µM (active).
As for `C[C@@H]1[C@H](O)[C@@H](C)C=CC=CC=CC=CC=CC=CC=C[C@H](O[C@@H]2O[C@H](C)[C@H](O)[C@H](N)[C@@H]2O)C[C@@H]2O[C@](O)(C[C@@H](O)C[C@@H](O)[C@H](O)CC[C@@H](O)C[C@@H](O)CC(=O)O[C@H]1C)C[C@H](O)[C@@H]2C(=O)O`, the Potency result in test [14], in test [5] and in [11] was “inactive” each time. Moreover, the Potency was 16.6 µM (active) in test [3], 11.8 µM (active) in [7], 4.18 µM (active) in test [8] and 5.26 µM (active) in test [16].
`C=CC(=O)Nc1cccc(Sc2nc(Nc3ccc(N4CCN(C)CC4)cc3)ncc2Cl)c1`: the Potency in test [15] is 0.743 µM (active); in [16] it was 37.2 µM (active); in test [11], 0.526 µM (active).
As for `OC[C@H]1O[C@@H](OCCc2ccc(O)cc2)[C@H](O)[C@@H](O)[C@H]1O`, the Potency entry in test [1], in test [12] and in test [3] was “inactive” throughout. The Potency in test [2] is 20.9 µM (active); in [9], 29.6 µM (active); in test [11], 5.9 µM (active).
On to `Cc1csc(-c2nnc(Nc3ccc(Oc4ncccc4-c4ccnc(N)n4)cc3)c3ccccc23)c1`, for which the Potency was 5.26 µM (active) in test [12]; 18.7 µM (active) in [2]; 20.9 µM (active) in test [3]; 20.9 µM (active) in test [4]; 20.9 µM (active) in [6]; 18.7 µM (active) in [9]. Moreover, the Potency in test [13] is 0.469 µM (active).
Turning to `COC(=O)N1CCN(Cc2cccc(NC(=O)Nc3ccc(C)nc3)c2F)CC1`, the Potency entry in [1], in test [12], in test [7], in [9], in [10] and in test [11] was “inactive” each time. In addition, the Potency result in [13] is “inactive”. In addition, the Potency in test [4] is 16.6 µM (active).
Regarding `NC(N)=Nc1nc(CSCCC(N)=NS(N)(=O)=O)cs1`, the Potency in test [14] is 8.33 µM (active); in test [2], 9.35 µM (active); in test [3], 23.5 µM (active); in test [15] it was 10.5 µM (active); in test [8], 29.6 µM (active); in [9], 16.6 µM (active). Further, the Potency in [10] is 20.9 µM (active); in [11] it was 6.62 µM (active). Moreover, the Potency result in test [5] and in test [7] was “inactive” throughout.
Turning to `O=[N+]([O-])c1ccc(Nc2ccccc2-c2ccccc2)c2nonc12`, the Potency result in test [12] and in [7] was “inactive” each time. Besides, the Potency in test [9] is 26.4 µM (active).
For the molecule `CCNC(=O)[C@H]1O[C@@H](n2cnc3c(N)nc(NCCc4ccc(CCC(=O)O)cc4)nc32)[C@H](O)[C@H]1O`, the Potency in [14] was 0.332 µM (active); in test [3], 0.0526 µM (active); in [8], 0.0662 µM (active); in test [10] it was 0.118 µM (active). Further, in test [12], the Potency entry was “inactive”.
As a reminder, the viability is a read-out of living cells in per cent, often relative to untreated cells. With `O=C(Nc1ccccc1)Nc1ccc(-c2ccc(C(=O)[C@H]3CCC[C@H]3C(=O)O)cc2)cc1`, the Potency result in test [12], in test [4], in test [7] and in test [9] was “inactive” each time. Besides, the Potency in [2] is 26.4 µM (active); in [8] it was 20.9 µM (active); in test [11] it was 4.69 µM (active); in test [13] it was 2.96 µM (active). For the same molecule, the viability in test [16] is 114%.
